Reference: PubChem BioAssay (Tox21)
Values joined by “and” are separate entries in the source; they are usually repeats but may differ in a detail not shown here. Equal values may be shown once. Inconclusive results are not listed. Active and inactive are the calls of the source. Unless noted, calls come from the whole dose curve; as a rule, active = well fitted curve in the direction sought with a large enough effect in the repeat runs; inconclusive = weak or mixed curves; inactive = no such curve, though single readings can be large; an effect the other way counts as inactive or inconclusive.

Experiments:
[1] = qHTS assay to identify small molecule agonists of the endoplasmic reticulum stress response signaling pathway - cell viability counter screen (AID 1159517; calls by dose curve; note: nearly all actives have a fitted effect of over 50% in size; note: potency is the fitted concentration of half-maximal effect)
Method in brief: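 Counter-screen wells were identical to the reporter wells. Cells were plated at 1,500 per well and dosed for 5 hr, then read for luminescence 30 min after CellTiter-Glo addition.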

[2] = qHTS assay to identify small molecule antagonists of the retinoid-related orphan receptor gamma (ROR-gamma) signaling pathway - cell viability counter screen (AID 1159520); note: nearly all actives have a fitted effect of over 50% in size; note: potency is the fitted concentration of half-maximal effect
Method in brief: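 Tet-on ROR gamma CHO cells were given compounds for 2 hr, then doxycycline hyclate at 1 uM final, and incubated 16 hr at 37 C. Viability was measured as ATP content by CellTiter-Glo luminescence.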

[3] = molecular target: Nuclear receptor ROR-gamma (Homo sapiens) (UniProt P51449); assay: qHTS assay to identify small molecule antagonists of the retinoid-related orphan receptor gamma (ROR-gamma) signaling pathway (AID 1159521; note: nearly all actives have a fitted effect of over 50% in size; note: potency is the fitted concentration of half-maximal effect)
Method in brief: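 Decreased RORE-driven luciferase luminescence indicates antagonism. Tet-on RORγ CHO cells received compound, then 1 uM final doxycycline 2 h later; signal read after 16 h incubation.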

[4] = qHTS assay to identify small molecule agonists of the AP-1 signaling pathway - cell viability counter screen (AID 1159525; calls by dose curve; note: nearly all actives have a fitted effect of over 55% in size; note: potency is the fitted concentration of half-maximal effect)
Method in brief: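 AP-1-bla ME-180 cells in Opti-MEM with 0.5% dialyzed FBS, compound exposure 5 h at 37 C in 15-point titration. Viability read in the same wells as ATP content by CellTiter-Glo luminescence, normalised to tetra-n-octylammonium bromide and DMSO controls.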

[5] = qHTS assay to identify small molecule agonists of the AP-1 signaling pathway (AID 1159526; calls by dose curve)
[6] = qHTS assay to identify small molecule agonists of the RXR signaling pathway - cell viability counter screen (AID 1159529); note: nearly all actives have a fitted effect of over 50% in size; note: potency is the fitted concentration of half-maximal effect
Method in brief: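 In this parallel viability measure, GeneBLAzer RXR-alpha HEK 293T cells (2% charcoal-stripped FBS) were given a 5 hr preincubation, treated with compounds 16 hr at 37 C, and read by CellTiter-Glo luminescence.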

[7] = qHTS assay to identify small molecule antagonists of the retinoid acid receptor (RAR) signaling pathway - cell viability counter screen (AID 1159551); note: nearly all actives have a fitted effect of over 35% in size; note: potency is the fitted concentration of half-maximal effect
Method in brief: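 Following overnight attachment, C3RL4 reporter cells received DMSO-dissolved compounds and then retinol (1 uM final). Six hours later at 37 C, ATP content was measured by CellTiter-Glo luminescence.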

[8] = qHTS assay to identify small molecule antagonists of the retinoic acid receptor (RAR) signaling pathway (AID 1159552; note: nearly all actives have a fitted effect of over 50% in size; note: potency is the fitted concentration of half-maximal effect)
Method in brief: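 C3RL4 RARE-luc cells, overnight plating; retinol 1 uM final added right after compound; 6 hr 37 C; luciferase read at 30 min RT.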

[9] = qHTS assay to identify small molecule antagonists of the estrogen related receptor (ERR) signaling pathway from Tox21 library - cell viability counter screen (AID 1224834); note: nearly all actives have a fitted effect of over 30% in size; note: potency is the fitted concentration of half-maximal effect
Method in brief: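 Viability readout (CellTiter-Fluor fluorescence, 30 min at 37 C) multiplexed with the ERR assay; cells treated 17.5 h at 37 C with compounds delivered in DMSO.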

[10] = qHTS assay to identify small molecule agonists of the constitutive androstane receptor (CAR) signaling pathway - cell viability counter screen (AID 1224836); note: nearly all actives have a fitted effect of over 45% in size; note: potency is the fitted concentration of half-maximal effect
Method in brief: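 Using CellTiter-Fluor, viability of HepG2 cells harbouring hCAR and CYP2B6-2.2kb was measured following 23 h incubation with a 15-concentration compound series plus PK11195 (0.75 uM final).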

[11] = molecular target: Retinoic acid receptor RXR-alpha (Homo sapiens) (UniProt P19793); assay: qHTS assay to identify small molecule agonists of the RXR signaling pathway (AID 1159527; calls by dose curve; note: nearly all actives have a fitted effect of over 35% in size)
Sequence of Retinoic acid receptor RXR-alpha (Homo sapiens) (P19793 whole entry, looked up): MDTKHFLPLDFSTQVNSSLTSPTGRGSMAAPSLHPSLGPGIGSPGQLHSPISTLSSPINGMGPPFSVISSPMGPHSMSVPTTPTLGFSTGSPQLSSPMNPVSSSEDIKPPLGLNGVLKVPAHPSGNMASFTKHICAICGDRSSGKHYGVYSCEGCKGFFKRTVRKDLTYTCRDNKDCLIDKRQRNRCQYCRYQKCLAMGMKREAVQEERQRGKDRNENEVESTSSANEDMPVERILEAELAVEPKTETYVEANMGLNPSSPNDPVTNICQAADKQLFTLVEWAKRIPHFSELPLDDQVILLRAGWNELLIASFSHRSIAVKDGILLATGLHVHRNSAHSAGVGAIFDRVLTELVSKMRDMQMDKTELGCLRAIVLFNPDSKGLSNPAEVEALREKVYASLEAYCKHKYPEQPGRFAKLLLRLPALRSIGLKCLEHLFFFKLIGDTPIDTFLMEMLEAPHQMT
Method in brief: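 16 hr incubation of compound-treated RXR-alpha-UAS-bla HEK 293T cells (2% charcoal-stripped FBS, 37 C) preceded a 2 hr room-temperature LiveBLAzer FRET substrate step and blue/green fluorescence measurement.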

[12] = qHTS assay to identify small molecule agonists of the retinoic acid receptor (RAR) signaling pathway (AID 1159553); note: potency is the fitted concentration of half-maximal effect
Method in brief: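 Cell line C3RL4, RARE luciferase reporter. Treatment: compounds in DMSO, 6 hr, 37 C, 5% CO2, after overnight plating. Detection: luminescence, 30 min RT after reagent.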

[13] = qHTS assay to identify small molecule agonists of the endoplasmic reticulum stress response signaling pathway (AID 1159516; active = well fitted activation curve with a large enough effect in the signal ratio in the repeat runs, not every such curve was filed as active; the % refers to the signal ratio; note: potency is the fitted concentration of half-maximal effect)
Method in brief: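 ER stress element reporter (bla) in HeLa. 1,500 cells/well, overnight attachment; 5 hr compound; 2 hr RT substrate; dual-emission fluorescence.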

[14] = qHTS assay to identify small molecule antagonists of the estrogen related receptor (ERR) signaling pathway - cell viability counter screen (AID 1224818);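 note: series mostly up to about 46 µM; viability measured after 17.5 h of compound exposure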
Method in brief: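 Here, ERR cells are plated at 2,000 cells per well, allowed 6 h to attach, and treated with compounds in DMSO for 17.5 h at 37 C. CellTiter-Fluor is then added and fluorescence read after 30 min.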

[15] = qHTS assay to identify small molecule agonists of the estrogen related receptor (ERR) signaling pathway (AID 1224820)
Method in brief: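 Quantitative HTS of the LOPAC library used NTP ERR reporter cells treated 18 h at 37 C. Signal is luminescence after One-Glo addition and a 30 min room-temperature incubation.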

[16] = system: estrogen-related receptor alpha (ERRalpha) with PGC-1alpha coactivator, human; assay: qHTS assay to identify small molecule antagonists of the estrogen related receptor signaling pathway with the pleiotropic PPARgamma coactivator (PGC) (AID 1224821; calls by dose curve)
Method in brief: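 Quantitative HTS for antagonism: PGC/ERR cells received compounds after 6 h attachment and were incubated 18 h at 37 C, with luminescence (One-Glo) as the endpoint.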

[17] = qHTS assay to identify small molecule agonists of the estrogen related receptor signaling pathway with the pleiotropic PPARgamma coactivator (PGC) (AID 1224823)
Method in brief: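 Cell-based luciferase assay in the NTP-supplied PGC/ERR line, 2,000 cells/well; 18 h compound exposure at 37 C, luminescence after One-Glo.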

[18] = molecular target: Luciferin 4-monooxygenase (Photinus pyralis) (UniProt P08659); assay: qHTS assay to identify small molecule inhibitors of firefly luciferase (AID 1224835); note: nearly all actives have a fitted effect of over 25% in size; note: potency is the fitted concentration of half-maximal effect
Sequence of Luciferin 4-monooxygenase (Photinus pyralis) (P08659 whole entry, looked up): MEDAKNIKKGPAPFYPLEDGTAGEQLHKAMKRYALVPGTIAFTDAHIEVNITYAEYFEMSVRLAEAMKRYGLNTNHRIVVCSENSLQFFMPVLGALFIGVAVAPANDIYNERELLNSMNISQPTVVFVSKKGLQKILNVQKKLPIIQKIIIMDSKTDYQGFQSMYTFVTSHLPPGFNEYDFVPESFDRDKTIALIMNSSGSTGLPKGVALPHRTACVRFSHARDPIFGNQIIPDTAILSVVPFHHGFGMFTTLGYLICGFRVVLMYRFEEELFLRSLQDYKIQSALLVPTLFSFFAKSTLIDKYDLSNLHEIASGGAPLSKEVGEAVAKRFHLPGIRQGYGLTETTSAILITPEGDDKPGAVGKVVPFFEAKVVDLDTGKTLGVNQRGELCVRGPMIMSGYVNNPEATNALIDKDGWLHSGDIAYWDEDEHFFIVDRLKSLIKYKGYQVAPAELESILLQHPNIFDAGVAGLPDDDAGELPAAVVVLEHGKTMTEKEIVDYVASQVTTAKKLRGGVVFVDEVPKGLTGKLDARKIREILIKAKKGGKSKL
Method in brief: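 Biochemical qHTS: compounds run as interplate titrations against purified firefly enzyme, with D-luciferin and ATP each at its KM concentration. Light output recorded by CCD imaging.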

[19] = qHTS assay to identify small molecule antagonists of the estrogen related receptor (ERR) signaling pathway (AID 1224819; note: nearly all actives have a fitted effect of over 50% in size; note: potency is the fitted concentration of half-maximal effect)
Method in brief: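 LOPAC library screened for antagonism as reduced One-Glo luminescence in ERR reporter cells (2,000/well). Compounds were added after 6 h pre-incubation and left 18 h at 37C; reading followed a 30 min room-temperature reagent step.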

[20] = qHTS assay to identify small molecule antagonists of the estrogen related receptor signaling pathway with the pleiotropic PPARgamma coactivator (PGC) cell viability counter screen (AID 1224822; note: potency is the fitted concentration of half-maximal effect;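 note: viability read after 17.5 h compound exposure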)
Method in brief: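 qHTS format, DMSO compound stocks pin-transferred onto PGC/ERR cells 6 h after plating; 17.5 h exposure at 37 C, then CellTiter-Fluor fluorescence.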

Measured: Potency

CCCCCCCCCC(=O)N(C)C
inactive: [1] | [2] | [3] | [4] | [5] | [6] | [7] | [8] | [9] | [10]

SCCCCCCCCS
inactive: [2] | [3] | [4] | [5] | [11] | [6] | [7] | [8] | [12] | [9] | [10]
active: [1] 34.7 µM

CN1CCN(C2Cc3ccccc3Sc3ccc(Cl)cc32)CC1 (stereo not given)
active: [3] 26.6 µM | [6] 23.9 µM | [8] 29.8 µM
inactive: [13] | [7] | [14] | [15] | [16] | [17] | [18] | [10]

CCO[Si](CCCSSSSCCC[Si](OCC)(OCC)OCC)(OCC)OCC
inactive: [13] | [2] | [7] | [18] | [10]
active: [4] 24.6 µM | [6] 21.9 µM

CCN(CC)CCOc1ccc(C(O)(Cc2ccc(Cl)cc2)c2ccc(C)cc2)cc1 (stereo not given)
active: [3] 29.8 µM | [6] 21.3 µM | [8] 26.6 µM | [9] 33.5 µM
inactive: [13]

CC(C)OC(=O)c1cc(C(=O)OC(C)C)cc([N+](=O)[O-])c1
inactive: [13] | [2] | [4] | [7] | [14] | [19] | [15] | [16] | [20] | [17] | [9] | [10]

CN(C)CCOC(c1ccccc1)c1ccccc1 (tested in a mixture with another compound)
inactive: [13] | [2] | [4] | [7] | [9] | [18]

CCOC(=O)C1=C(C)NC(C)=C(C(=O)OCC)C1c1ccccc1/C=C/C(=O)OC(C)(C)C
inactive: [11] | [7] | [10]
active: [13] 19 µM | [2] 29.8 µM | [4] 26.8 µM | [8] 29.8 µM | [9] 29.8 µM

CCCOc1sc(C(=O)N2CCC(c3cc(CN)ccc3F)CC2)c(C)c1Br
active: [1] 44.9 µM | [3] 28.1 µM | [4] 44.9 µM | [7] 62.8 µM | [8] 39.7 µM | [9] 49.9 µM

C=CCCCCCCC=C
inactive: [2] | [4] | [5] | [7] | [9] | [10]
active: [1] 55.1 µM

COc1cc(C=C2CCC/C(=C\c3ccc(O)c(OC)c3)C2=O)ccc1O
active: [2] 29.8 µM | [4] 26.8 µM | [12] 13.3 µM | [9] 13.3 µM | [18] 30.9 µM
inactive: [1] | [7] | [8]

O=C1NCN(c2ccccc2)C12CCN(CCCC(c1ccc(F)cc1)c1ccc(F)cc1)CC2
active: [1] 23.9 µM | [2] 33.5 µM | [3] 26.6 µM | [4] 21.3 µM | [6] 21.3 µM | [8] 29.8 µM | [19] 23.7 µM | [20] 22.8 µM | [9] 26.6 µM | [10] 16.8 µM
inactive: [15] | [16] | [17] | [18]

Nc1cc(Cl)c([N+](=O)[O-])cc1O
active: [9] 54 µM
inactive: [1] | [3] | [4] | [11] | [7] | [12]

CSc1c(Cl)c(Cl)c(Cl)c(Cl)c1Cl
active: [1] 54.6 µM | [6] 43.4 µM
inactive: [2] | [3] | [7] | [8] | [12] | [9] | [18] | [10]

Cc1oc(-c2ccccc2)nc1CCOc1ccc(C[C@H](Nc2ccccc2C(=O)c2ccccc2)C(=O)O)cc1
active: [1] 54.9 µM | [2] 61.1 µM
inactive: [7] | [8]

c1ccc(Sc2ccccc2)cc1
inactive: [2] | [3] | [4] | [7] | [8] | [9] | [18] | [10]
active: [1] 43.6 µM

C[C@@]12C(=O)OC(=O)[C@]1(C)C1CCC2O1
inactive: [1] | [18]
active: [2] 4.22 µM | [3] 4.22 µM | [7] 8.41 µM | [9] 6.68 µM | [10] 1.68 µM

COc1ccc(-n2nc(CCC(=O)N(C)O)cc2-c2ccc(Cl)cc2)cc1
inactive: [1] | [2] | [4] | [7] | [8] | [12] | [18]
active: [9] 26.6 µM

Nc1ccc2cc3ccc(N)cc3nc2c1
active: [2] 26.6 µM | [8] 4.33 µM and 16.8 µM
inactive: [1] | [3] | [4] | [18]

CC(=O)Nc1ccc(O)cc1
inactive: [1] | [2] | [4] | [6] | [7] | [9] | [18] | [10]

C/C=C/C(=O)Oc1c(CCCCCC(C)C)cc([N+](=O)[O-])cc1[N+](=O)[O-]
active: [1] 21.9 µM | [2] 19.3 µM | [3] 6.11 µM | [6] 24.5 µM | [8] 17.2 µM | [9] 24.3 µM | [10] 19.3 µM
inactive: [7] | [12] | [18]
